The source made the active and inactive calls. Calls follow the shape of the full dose curve. Square brackets hold non-standard residues; d marks the D form. Peptide text beside a SMILES is read from it. Orn = NCCC[C@H](N)C(=O)O

A short description of the test: qHTS profiling of Chloroquine Analogs as inhibitors of Plasmodium falciparum (3D7) proliferation. The conditions noted are these: activity change, negative = inhibition: at 28.7 µM (top of the series) unless noted. From the text: Plasmodium falciparum is a virulent malarial parasite that kills 1-2 million people worldwide each year. Transmitted by mosquitoes, the sporozoite form of the parasite enters the blood stream to infect hepatocytes, where they become merozoites that infect red blood cells (erythrocytes). Within erythrocytes, merozoites begin a […] cycle of growth and division, after which the parasite is released to infect new red blood cells. Gametocytes, which form within erythrocytes as well, circulate in the bloodstream and are ingested by the mosquito, thereby completing the life cycle. To profile malarial isolates for differential chemical responses and to identify inhibitors of malarial growth, an assay that measures P. falciparum growth and replication within erythrocytes was employed. This assay uses a DNA binding fluorescent dye (SYBR Green) to detect parasite DNA following cell lysis. Because mature erythrocytes lack DNA, only Plasmodium-derived DNA is detected.
The SYBR Green viability assay was adapted from a method described previously (Plouffe et al., 2008). For screening 3 ul culture medium was dispensed into 1536 well black clear bottom plates (Aurora Biotechnologies) using a Multidrop Combi (Thermo Fisher Scientific Inc.), 23 nL compounds in DMSO were added by a pin tool (Kalypsys), and 5 ul of erythrocytes infected with P. falciparum (0.3% parasitemia, 2.5% hematocrit final concentration) were added. The plates were incubated at 37 C in a humidified incubator in 5% CO2 for 72 h, and 2 ul lysis buffer (20 mM Tris HCl, 10 mM EDTA, 0.16% saponin, 1.6% triton X, 10X SYBR Green I supplied as 10,000X […] by Invitrogen) was added to each well. The plates were mixed for 25 sec with gentle shaking and incubated overnight at room temperature in the dark. The following morning, fluorescence intensity at 485(14) nm excitation and 535(25) nm emission wavelengths was measured on an EnVision (Perkin Elmer) plate reader. Plate reads were normalized relative to the control inhibitor (0.29 uM artemisinin) and vehicle (DMSO) wells present on each plate and then corrected by an algorithm using vehicle-only control plates at the beginning and end of the compound plate stack.
In general terms: In qHTS, concentration-response curves come from the screen itself.
For `O=C(Nc1ccc(Cl)cc1)Nc1ccc(Cl)c(Cl)c1`, the activity change, negative = inhibition was -102%.
Turning to `O=C1C(=O)c2ccccc2C(O)=C1C1CCC(c2ccc(Cl)cc2)CC1` (stereo not given), the Potency is 0.0007 µM (active).
Regarding `C/C(=C\c1csc(C)n1)[C@@H]1C[C@@H]2O[C@]2(C)CCC[C@H](C)[C@H](O)[C@@H](C)C(=O)C(C)(C)[C@@H](O)CC(=O)O1`, the Potency result is “inactive”.
On to `CC[C@H]1OC(=O)[C@H](C)[C@@H](O[C@H]2C[C@@](C)(OC)[C@@H](O)[C@H](C)O2)[C@H](C)[C@@H](O[C@@H]2O[C@H](C)C[C@H](N(C)C)[C@@H]2O)[C@](C)(O)C[C@@H](C)CN(C)[C@H](C)[C@@H](O)[C@]1(C)O`, for which the Potency was 9.43 µM (active).
Take `CC(C)C[C@@H]1NC(=O)[C@H](CCCN)NC(=O)[C@H](C(C)C)NC(=O)[C@@H]2CCCN2C(=O)[C@@H](Cc2ccccc2)NC(=O)[C@H](CC(C)C)NC(=O)[C@H](CCCN)NC(=O)[C@H](C(C)C)NC(=O)[C@@H]2CCCN2C(=O)[C@@H](Cc2ccccc2)NC1=O` (cyclo(V[Orn]L[dF]PV[Orn]L[dF]P)): the activity change, negative = inhibition was -102%.
On the same count and under the same terms, with `C[C@H]1[C@@H](CCC(=O)Nc2ccc(F)cc2)O[C@@H]2O[C@]3(C)CC[C@@H]4[C@H](C)CC[C@@H]1[C@@]24OO3` the figure was -100%.
Regarding `CN1CCN(CCCN2c3ccccc3Sc3ccc(S(=O)(=O)N(C)C)cc32)CC1`, the Potency was 0.716 µM (active).
For the compound `CC(=O)N(O)CCCP(=O)(O)O`, the Potency is 0.266 µM (active).
On to `C=C[C@@H]1CN2CC[C@@H]1C[C@H]2[C@H](O)c1ccnc2ccc(OC)cc12`, for which the activity change, negative = inhibition was -98.6%.
In the case of `C[C@@H]1CC[C@H]2[C@@H](C)C(=O)O[C@@H]3OC4(C)CC[C@@H]1C32OO4` (stereo not given in full), the activity change, negative = inhibition was -99.4% [at 57.5 µM].
Regarding `CN(C)CCOC(c1ccccc1)c1ccccc1`, the Potency result was “inactive”.
For `C[C@@H]1[C@@H](CC(C[C@H]2O[C@@H]3O[C@]4(C)CC[C@@H]5[C@H](C)CC[C@@H]([C@H]2C)[C@@]35OO4)C(=O)NCc2ccc(F)cc2)O[C@@H]2O[C@]3(C)CC[C@H]4[C@H](C)CC[C@@H]1[C@@]24OO3` (stereo not given in full), the activity change, negative = inhibition is -101%.
Consider `Cc1cccc(C)c1NC(=O)C(C)N` (stereo not given), for which the Potency result was “inactive”.
Regarding `Clc1ccc(COC(Cn2ccnc2)c2ccc(Cl)cc2Cl)c(Cl)c1` (stereo not given), the activity change, negative = inhibition was -97.6% [at 14.2 µM].
Consider `CCCCN(CCCC)CCC(O)c1cc2c(Cl)cc(Cl)cc2c2cc(C(F)(F)F)ccc12` (stereo not given), for which the Potency is 0.0051 µM (active).
Regarding `CCCC[C@@H]1C[C@@H](C(=O)NC([C@H](C)Cl)[C@H]2O[C@H](S)[C@H](O)[C@@H](O)[C@@H]2O)N(C)C1` (stereo not given in full), the Potency result was “inactive”.
With `COCC(=O)O[C@]1(CCN(C)CCCc2nc3ccccc3[nH]2)CCc2cc(F)ccc2[C@@H]1C(C)C`, the activity change, negative = inhibition is -102%.
For the compound `CCCCN(CCCC)CC(O)c1cc(Cl)cc2c1-c1ccc(Cl)cc1C2=Cc1ccc(Cl)cc1` (stereo not given), the activity change, negative = inhibition was -97.1%.
`C=CCON=C(C[C@H]1O[C@@H]2O[C@]3(C)CC[C@@H]4[C@H](C)CC[C@@H]([C@H]1C)[C@@]24OO3)[C@H]1O[C@@H]2O[C@]3(C)CC[C@H]4[C@H](C)CC[C@@H]([C@@H]1C)[C@@]24OO3`: the activity change, negative = inhibition is -102%.
As to `CN1CC[C@H](CN2c3ccccc3Sc3ccccc32)C1`, the Potency result is “inactive”.
In the case of `C=Cc1c(C)c2cc3nc(cc4[nH]c(cc5nc(cc1[nH]2)C(C)=C5CCC(=O)OC)c(CCC(=O)O)c4C)[C@@]1(C)C3=CC=C(C(=O)OC)[C@H]1C(=O)OC`, the Potency entry was “inactive”.
Regarding `CC(C)N=C(N)N=C(N)Nc1ccc(Cl)cc1`, the Potency was 0.0266 µM (active).
As for `C=CC(C)=C[C@@]1(C)SC(=O)C(C)=C1O`, the Potency entry is “inactive”.
For the compound `CC[C@@H](C)[C@H]1O[C@]2(CC[C@H]1C)C[C@@H]1C[C@@H](CC=C(C)[C@@H](O[C@H]3C[C@H](OC)[C@@H](O[C@H]4C[C@H](OC)[C@@H](O)[C@H](C)O4)[C@H](C)O3)[C@@H](C)C=CC=C3CO[C@@H]4[C@H](O)C(C)=C[C@@H](C(=O)O1)[C@]34O)O2`, the activity change, negative = inhibition is -99.9%.
With `COc1cc2c(cc1C(F)(F)F)N(C(=O)Nc1cc(F)cc(-c3cccnc3)c1)CC2`, the Potency was 3.76 µM (active).
Consider `C[C@H]1[C@@H](OC(=O)CCC(=O)O)O[C@@H]2OC3(C)CC[C@H]4[C@H](C)CC[C@@H]1[C@@]24OO3`, for which the activity change, negative = inhibition was -101%.
On to `C[C@@H]1[C@@H](C(=O)C[C@H]2O[C@@H]3O[C@]4(C)CC[C@@H]5[C@H](C)CC[C@@H]([C@H]2C)[C@@]35OO4)O[C@@H]2O[C@]3(C)CC[C@H]4[C@H](C)CC[C@@H]1[C@@]24OO3`, for which the Potency is 0.0017 µM (active).
`O=CN(O)CCCP(=O)(O)O`: the Potency is 0.53 µM (active).
Take `C[C@@H]1[C@@H](CC(C[C@H]2O[C@@H]3O[C@]4(C)CC[C@@H]5[C@H](C)CC[C@@H]([C@H]2C)[C@@]35OO4)C[S+](=O)([O-])c2ccc(COC(=O)N(C)C)cc2)O[C@@H]2O[C@]3(C)CC[C@H]4[C@H](C)CC[C@@H]1[C@@]24OO3` (stereo not given in full): the Potency entry was “inactive”.
As for `C=C[C@@H]1CN2CCC1C[C@@H]2C(O)c1ccnc2ccc(OC)cc12` (stereo not given in full), the activity change, negative = inhibition was -97.6%.
For the compound `CC(CNC1CCCCC1)OC(=O)c1ccccc1` (stereo not given), the Potency result was “inactive”.
As for `CCCC(=O)O[C@]1(C(=O)CCl)[C@H](C)C[C@@H]2[C@H]3CCC4=CC(=O)C=C[C@]4(C)[C@@]3(F)C(=O)C[C@@]21C`, the activity change, negative = inhibition is -101%.
As for `CN([C@@H](Cc1ccc(OS(=O)(=O)c2cccc3cnccc23)cc1)C(=O)N1CCN(c2ccccc2)CC1)S(=O)(=O)c1cccc2cnccc12`, the Potency is 0.237 µM (active).
For `CC1=CC(=O)c2ccccc2C1=O`, the Potency entry is “inactive”.
`CCN(CC)CCCC(C)Nc1ccnc2cc(Cl)ccc12` (stereo not given): the activity change, negative = inhibition was -99%.
As to `C[C@@H]1CCC2[C@@H](C)[C@@H](O)O[C@@H]3O[C@@]4(C)CC[C@@H]1[C@@]23OO4` (stereo not given in full), the activity change, negative = inhibition is -101%.
For the compound `CO[C@H]1O[C@@H]2O[C@@]3(C)CC[C@@H]4[C@@H](C)CC[C@@H]([C@H]1C)[C@@]24OO3`, the Potency entry is “inactive”.
Regarding `COc1ccc2nc3cc(Cl)ccc3c(Nc3cc(CN4CCCC4)c(O)c(CN4CCCC4)c3)c2n1`, the activity change, negative = inhibition was -101%.
Same read-out and setting: with `CNCCC(Oc1ccccc1OC)c1ccccc1` (stereo not given) the figure was -93.6%.
Regarding `Cn1cncc1[C@@](N)(c1ccc(Cl)cc1)c1ccc2c(c1)c(-c1cccc(Cl)c1)cc(=O)n2C`, the Potency was 1.68 µM (active).

The values are drawn from PubChem BioAssay AID743325 (National Center for Advancing Translational Sciences (NCATS), 2014).
